# In PubChem BioAssay (NCI):
# This is part of a sample that, as a whole, favours compounds with a hit. Of some 79,000 tested, about 15% had one in any assay. A number with no mark means an inactive call. The source made the active and inactive calls. Cut-off read from the data, not from the text of the source: active = growth inhibition above about 70%; inactive = the rest.
# What was measured:
# [1] = NCI Yeast Anticancer Drug Screen. Data for the wt1 strain (AID 149);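 note: 0% = growth of vehicle-treated wt1 cultures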; conditions: S. cerevisiae wt1 strain (SPY 50644) growth inhibition, active compounds read high
# Method in brief: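 wt1 yeast, compound-treated; % growth inhibition vs vehicle control.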
# [2] = NCI Yeast Anticancer Drug Screen. Data for the rad50EPP+ strain (AID 151);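 note: 0% = growth of vehicle-treated control cultures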; conditions: S. cerevisiae rad50 mutant strain, active compounds read high
# Method in brief: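 Read-out is yeast growth inhibition relative to vehicle; cells used were the rad50EPP+ strain.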
# [3] = NCI Yeast Anticancer Drug Screen. Data for the mgt1 strain (AID 153); conditions: S. cerevisiae mgt1 mutant growth inhibition, active compounds read high
# Method in brief: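 Measured: inhibition of mgt1 yeast growth by compound, normalized to vehicle-treated cultures.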
# [4] = NCI Yeast Anticancer Drug Screen. Data for the rad50 strain (AID 155);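 note: 0% = growth of vehicle-only cultures of the same strain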; conditions: S. cerevisiae rad50 strain growth inhibition, active compounds read high
# Method in brief: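 Genetically altered yeast (DNA repair pathway); compound treatment; growth inhibition vs vehicle ctrl.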
# [5] = NCI Yeast Anticancer Drug Screen. Data for the mec2-1 strain (AID 157); conditions: S. cerevisiae mec2-1 strain, active compounds read high
# Method in brief: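 Using mec2-1 yeast: add compound, measure growth, express inhibition versus vehicle-treated cultures.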
# [6] = NCI Yeast Anticancer Drug Screen. Data for the rad14 strain (AID 159);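 note: 0% = growth of vehicle-treated control cultures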; conditions: S. cerevisiae rad14 strain growth inhibition, active compounds read high
# Method in brief: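 Test compounds were applied to a repair-deficient yeast strain. Its growth was then compared with that of cultures given vehicle alone, and inhibition was expressed relative to those controls.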
# [7] = NCI Yeast Anticancer Drug Screen. Data for the sgs1 mgt1 strain (AID 161);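 note: 0% = growth of cultures given vehicle only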; conditions: S. cerevisiae sgs1 mgt1 strain, active compounds read high
# Method in brief: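 Growth of a repair-deficient yeast mutant was monitored after compound treatment and expressed as inhibition relative to vehicle-treated cultures.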
# [8] = NCI Yeast Anticancer Drug Screen. Data for the CLN2oe strain (AID 163);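 note: 0% = growth of vehicle-only control cultures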; conditions: S. cerevisiae CLN2oe strain, active compounds read high
# Method in brief: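 Whole-cell yeast growth assay. A strain engineered for altered cell-cycle control received compound, and inhibition relative to vehicle-treated cultures was recorded.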
# [9] = NCI Yeast Anticancer Drug Screen. Data for the cln2 rad14 strain (AID 165);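 note: 0% = growth equal to vehicle treated cultures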; conditions: S. cerevisiae cln2 rad14 strain, active compounds read high
# Method in brief: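 Yeast strain cln2 rad14, bearing defects in cell cycle control and DNA repair, serves as the test system; values reflect growth inhibition compared with vehicle.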
# [10] = NCI Yeast Anticancer Drug Screen. Data for the bub3 strain (AID 167); conditions: S. cerevisiae bub3 mutant strain, active compounds read high
# Method in brief: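 Yeast carrying a defined mutation is treated with each compound, and growth is compared with that of vehicle-exposed cells to give inhibition.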
# [11] = NCI Yeast Anticancer Drug Screen. Data for the wt2 strain (AID 169);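 note: 0% = growth of vehicle-treated yeast cultures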; conditions: S. cerevisiae wt2 strain growth inhibition, active compounds read high
# Method in brief: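 Treated yeast vs. vehicle-treated yeast: growth inhibition determined.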
# [12] = NCI Yeast Anticancer Drug Screen. Data for the mlh1 strain (AID 171);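 note: 0% = growth of vehicle-treated control cultures of the same strain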; conditions: S. cerevisiae mlh1 strain growth inhibition, active compounds read high
# Method in brief: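 A yeast strain with a defined genetic lesion serves as the test organism. Cultures receive compound or vehicle, and growth is measured.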
# [13] = NCI Yeast Anticancer Drug Screen. Data for the sgs1 strain (AID 173);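 note: 0% = growth of vehicle-only control cultures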; conditions: S. cerevisiae sgs1 mutant, active compounds read high
# Method in brief: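 A genetically defined yeast mutant is incubated with the test compound, and its growth is compared to that of the same strain given vehicle.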
# [14] = NCI Yeast Anticancer Drug Screen. Data for the mlh1 rad18 strain (AID 175); conditions: S. cerevisiae mlh1 rad18 strain growth inhibition, active compounds read high
# Method in brief: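 Steps: expose repair-defective yeast to compound; measure growth; express inhibition against vehicle-treated controls.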
# [15] = NCI Yeast Anticancer Drug Screen. Data for the rad18 strain (AID 177); conditions: S. cerevisiae rad18 mutant growth inhibition, active compounds read high
# Method in brief: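 Measured value is growth inhibition of a yeast strain bearing a DNA repair alteration, referenced to vehicle-treated cells.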
# [16] = at 5.0 µM (retest, dose inferred, filed as 0.5)
# [17] = at 50.0 µM (retest, dose inferred, filed as 5.0)
smiles,measurement,setting,value
Cc1oc2ccccc2c(=O)c1Cn1nnc2ccccc21,growth inhibition,[1]; at 1.2 µM,-2%
same,growth inhibition,[1]; at 3.7 µM,-1%
same,growth inhibition,[1]; at 11.0 µM,-2%
same,growth inhibition,[1]; at 33.0 µM,-6%
same,growth inhibition,[1]; at 100.0 µM,6%
same,growth inhibition,[2]; at 1.2 µM,-1%
same,growth inhibition,[2]; at 3.7 µM,3%
same,growth inhibition,[2]; at 11.0 µM,8%
same,growth inhibition,[2]; at 33.0 µM,17%
same,growth inhibition,[2]; at 100.0 µM,35%
same,growth inhibition,[3]; at 1.2 µM,0%
same,growth inhibition,[3]; at 3.7 µM,2%
same,growth inhibition,[3]; at 11.0 µM,0%
same,growth inhibition,[3]; at 33.0 µM,2%
same,growth inhibition,[3]; at 100.0 µM,26%
same,growth inhibition,[4]; at 1.2 µM,-3%
same,growth inhibition,[4]; at 3.7 µM,-1%
same,growth inhibition,[4]; [16],-20%
same,growth inhibition,[4]; at 11.0 µM,-1%
same,growth inhibition,[4]; at 33.0 µM,13%
same,growth inhibition,[4]; [17],47%
same,growth inhibition,[4]; at 50.0 µM,4.55%
same,growth inhibition,[4]; at 100.0 µM,73% (active)
same,growth inhibition,[5]; at 1.2 µM,-2%
same,growth inhibition,[5]; at 3.7 µM,-3%
same,growth inhibition,[5]; [16],1%
same,growth inhibition,[5]; at 11.0 µM,-2%
same,growth inhibition,[5]; at 33.0 µM,1%
same,growth inhibition,[5]; [17],5%
same,growth inhibition,[5]; at 50.0 µM,14.6%
same,growth inhibition,[5]; at 100.0 µM,36%
same,growth inhibition,[6]; at 1.2 µM,-1%
same,growth inhibition,[6]; at 3.7 µM,-1%
same,growth inhibition,[6]; at 11.0 µM,1%
same,growth inhibition,[6]; at 33.0 µM,8%
same,growth inhibition,[6]; at 100.0 µM,36%
same,growth inhibition,[7]; [16],-1%
same,growth inhibition,[7]; [17],22%
same,growth inhibition,[7]; at 50.0 µM,16.9%
same,growth inhibition,[8]; at 1.2 µM,0%
same,growth inhibition,[8]; at 3.7 µM,0%
same,growth inhibition,[8]; at 11.0 µM,-4%
same,growth inhibition,[8]; at 33.0 µM,-5%
same,growth inhibition,[8]; at 100.0 µM,19%
same,growth inhibition,[9]; [16],9%
same,growth inhibition,[9]; [17],50%
same,growth inhibition,[9]; at 50.0 µM,15.7%
same,growth inhibition,[10]; at 1.2 µM,-1%
same,growth inhibition,[10]; at 3.7 µM,-2%
same,growth inhibition,[10]; [16],3%
same,growth inhibition,[10]; at 11.0 µM,0%
same,growth inhibition,[10]; at 33.0 µM,10%
same,growth inhibition,[10]; [17],41%
same,growth inhibition,[10]; at 50.0 µM,21.9%
same,growth inhibition,[10]; at 100.0 µM,67%
same,growth inhibition,[11]; at 1.2 µM,-2%
same,growth inhibition,[11]; at 3.7 µM,-2%
same,growth inhibition,[11]; at 11.0 µM,-1%
same,growth inhibition,[11]; at 33.0 µM,0%
same,growth inhibition,[11]; at 100.0 µM,32%
same,growth inhibition,[12]; at 1.2 µM,-1%
same,growth inhibition,[12]; at 3.7 µM,-2%
same,growth inhibition,[12]; at 11.0 µM,-2%
same,growth inhibition,[12]; at 33.0 µM,1%
same,growth inhibition,[12]; at 100.0 µM,43%
same,growth inhibition,[13]; at 1.2 µM,0%
same,growth inhibition,[13]; at 3.7 µM,1%
same,growth inhibition,[13]; at 11.0 µM,2%
same,growth inhibition,[13]; at 33.0 µM,12%
same,growth inhibition,[13]; at 100.0 µM,68%
same,growth inhibition,[14]; [16],-1%
same,growth inhibition,[14]; [17],27%
same,growth inhibition,[14]; at 50.0 µM,-11.3%
same,growth inhibition,[15]; at 1.2 µM,-2%
same,growth inhibition,[15]; at 3.7 µM,-2%
same,growth inhibition,[15]; at 11.0 µM,1%
same,growth inhibition,[15]; at 33.0 µM,15%
same,growth inhibition,[15]; at 100.0 µM,55%
O=[N+]([O-])[O][Sn]([O][Sn]([O][N+](=O)[O-])([c]1ccccc1)[c]1ccccc1)([c]1ccccc1)[c]1ccccc1,growth inhibition,[1]; at 1.2 µM,-3%
same,growth inhibition,[1]; at 3.7 µM,-7%
same,growth inhibition,[1]; at 11.0 µM,-11%
same,growth inhibition,[1]; at 33.0 µM,-2%
same,growth inhibition,[1]; at 100.0 µM,62%
same,growth inhibition,[2]; at 1.2 µM,8%
same,growth inhibition,[2]; at 3.7 µM,-2%
same,growth inhibition,[2]; at 11.0 µM,0%
same,growth inhibition,[2]; at 33.0 µM,20%
same,growth inhibition,[2]; at 100.0 µM,99% (active)
same,growth inhibition,[3]; at 1.2 µM,8%
same,growth inhibition,[3]; at 3.7 µM,10%
same,growth inhibition,[3]; at 11.0 µM,25%
same,growth inhibition,[3]; at 33.0 µM,10%
same,growth inhibition,[3]; at 100.0 µM,94% (active)
same,growth inhibition,[4]; at 1.2 µM,16%
same,growth inhibition,[4]; at 3.7 µM,20%
same,growth inhibition,[4]; [16],25%
same,growth inhibition,[4]; at 11.0 µM,16%
same,growth inhibition,[4]; at 33.0 µM,28%
same,growth inhibition,[4]; [17],66%
same,growth inhibition,[4]; at 50.0 µM,65.2%
same,growth inhibition,[4]; at 100.0 µM,85% (active)
same,growth inhibition,[5]; at 1.2 µM,9%
same,growth inhibition,[5]; at 3.7 µM,0%
same,growth inhibition,[5]; [16],11%
same,growth inhibition,[5]; at 11.0 µM,16%
same,growth inhibition,[5]; at 33.0 µM,14%
same,growth inhibition,[5]; [17],44%
same,growth inhibition,[5]; at 50.0 µM,57.6%
same,growth inhibition,[5]; at 100.0 µM,86% (active)
same,growth inhibition,[6]; at 1.2 µM,0%
same,growth inhibition,[6]; at 3.7 µM,-8%
same,growth inhibition,[6]; at 11.0 µM,-7%
same,growth inhibition,[6]; at 33.0 µM,22%
same,growth inhibition,[6]; at 100.0 µM,94% (active)
same,growth inhibition,[7]; [16],35%
same,growth inhibition,[7]; [17],94% (active)
same,growth inhibition,[7]; at 50.0 µM,70% (active)
same,growth inhibition,[8]; at 1.2 µM,-32%
same,growth inhibition,[8]; at 3.7 µM,-48%
same,growth inhibition,[8]; at 11.0 µM,-34%
same,growth inhibition,[8]; at 33.0 µM,-30%
same,growth inhibition,[8]; at 100.0 µM,29%
same,growth inhibition,[9]; [16],3%
same,growth inhibition,[9]; [17],26%
same,growth inhibition,[9]; at 50.0 µM,30.2%
same,growth inhibition,[10]; at 1.2 µM,8%
same,growth inhibition,[10]; at 3.7 µM,-4%
same,growth inhibition,[10]; [16],23%
same,growth inhibition,[10]; at 11.0 µM,-7%
same,growth inhibition,[10]; at 33.0 µM,6%
same,growth inhibition,[10]; [17],84% (active)
same,growth inhibition,[10]; at 50.0 µM,72.5% (active)
same,growth inhibition,[10]; at 100.0 µM,62%
same,growth inhibition,[11]; at 1.2 µM,-47%
same,growth inhibition,[11]; at 3.7 µM,-47%
same,growth inhibition,[11]; at 11.0 µM,-25%
same,growth inhibition,[11]; at 33.0 µM,-26%
same,growth inhibition,[11]; at 100.0 µM,58%
same,growth inhibition,[12]; at 1.2 µM,7%
same,growth inhibition,[12]; at 3.7 µM,-3%
same,growth inhibition,[12]; at 11.0 µM,5%
same,growth inhibition,[12]; at 33.0 µM,35%
same,growth inhibition,[12]; at 100.0 µM,94% (active)
same,growth inhibition,[13]; at 1.2 µM,-6%
same,growth inhibition,[13]; at 3.7 µM,-12%
same,growth inhibition,[13]; at 11.0 µM,-24%
same,growth inhibition,[13]; at 33.0 µM,51%
same,growth inhibition,[13]; at 100.0 µM,98% (active)
same,growth inhibition,[14]; [16],19%
same,growth inhibition,[14]; [17],67%
same,growth inhibition,[14]; at 50.0 µM,68%
same,growth inhibition,[15]; at 1.2 µM,-12%
same,growth inhibition,[15]; at 3.7 µM,-12%
same,growth inhibition,[15]; at 11.0 µM,-11%
same,growth inhibition,[15]; at 33.0 µM,5%
same,growth inhibition,[15]; at 100.0 µM,90% (active)
